In PubChem BioAssay:
For some of these results: Potency and affinity values are given separately. The source made the active and inactive calls.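 The calls were made as follows, unless noted: active = primary screen inhibitor hit that blocks the TRPC4 channel at some tested dose, yielding a dose curve; inactive = the rest.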

What was measured:
[1] = system: TRPC4 beta (transient receptor potential cation channel C4), mouse; experiment: activators of mouse TRPC4 channel, confirmation, cell-based, Fluo4 calcium, HEK293 TRPC4beta/mu-opioid, duplicates, 10 µM (AID 2426;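 active = fluorescence ratio normalized to control raised more than 50% in primary screen plus both repeat runs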;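 as to activation: percent rise of integrated ratio over buffer wells lacking compound which define 0%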); settings: Fluo4 calcium fluorescence, at 10 µM; hits give high values
[2] = system: transient receptor potential cation channel C4 beta (TRPC4), mouse; experiment: activators of mouse TRPC4 channel, confirmation, cell-based, second round, Fluo4, HEK293 TRPC4beta/mu-opioid, 1 µM (AID 2461;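 active = primary screen active and over 50% activation in each of two duplicate runs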;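 as to activation: 0% = wells without test compound as baseline of integrated fluorescence ratio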); settings: Fluo4 calcium fluorescence, at 1 µM; hits give high values
[3] = system: TRPC4 (transient receptor potential cation channel C4 beta), mouse; experiment: positive allosteric modulators of mouse TRPC4, confirmation, cell-based, second round, Fluo-4, HEK293 TRPC4beta/mu-opioid, 1 µM (AID 2554;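 active = primary screen hit whose fluorescence ratio, in both repeats, exceeds the weak agonist control mean by 3 SD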); settings: DAMGO EC20, Fluo-4 calcium flux, at 1 µM; hits give high values
[4] = system: TRPC4 beta (transient receptor potential cation channel C4), mouse; experiment: positive allosteric modulators of mouse TRPC4, confirmation, cell-based, Fluo-4, HEK293 TRPC4beta/mu-opioid (AID 2555;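 active = primary screen hit whose calcium fluorescence ratio, in both repeats, exceeds the weak agonist control mean by 3 SD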); settings: DAMGO EC20, Fluo-4 calcium flux, at 10 µM; hits give high values
[5] = target: Short transient receptor potential channel 4 (Mus musculus) (UniProt Q9QUQ5); experiment: inhibitors of mouse TRPC4 channel, confirmation, cell-based, Fluo4, HEK293 TRPC4beta/mu-opioid (AID 2636;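 active = calcium signal cut by more than 3 SD below the full-agonist control yet still positive, in both repeats and the earlier primary screen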); settings: DAMGO, Fluo4 calcium flux, at 10 µM; hits give high values
Chain of Short transient receptor potential channel 4 (Mus musculus) (Q9QUQ5 whole entry, looked up): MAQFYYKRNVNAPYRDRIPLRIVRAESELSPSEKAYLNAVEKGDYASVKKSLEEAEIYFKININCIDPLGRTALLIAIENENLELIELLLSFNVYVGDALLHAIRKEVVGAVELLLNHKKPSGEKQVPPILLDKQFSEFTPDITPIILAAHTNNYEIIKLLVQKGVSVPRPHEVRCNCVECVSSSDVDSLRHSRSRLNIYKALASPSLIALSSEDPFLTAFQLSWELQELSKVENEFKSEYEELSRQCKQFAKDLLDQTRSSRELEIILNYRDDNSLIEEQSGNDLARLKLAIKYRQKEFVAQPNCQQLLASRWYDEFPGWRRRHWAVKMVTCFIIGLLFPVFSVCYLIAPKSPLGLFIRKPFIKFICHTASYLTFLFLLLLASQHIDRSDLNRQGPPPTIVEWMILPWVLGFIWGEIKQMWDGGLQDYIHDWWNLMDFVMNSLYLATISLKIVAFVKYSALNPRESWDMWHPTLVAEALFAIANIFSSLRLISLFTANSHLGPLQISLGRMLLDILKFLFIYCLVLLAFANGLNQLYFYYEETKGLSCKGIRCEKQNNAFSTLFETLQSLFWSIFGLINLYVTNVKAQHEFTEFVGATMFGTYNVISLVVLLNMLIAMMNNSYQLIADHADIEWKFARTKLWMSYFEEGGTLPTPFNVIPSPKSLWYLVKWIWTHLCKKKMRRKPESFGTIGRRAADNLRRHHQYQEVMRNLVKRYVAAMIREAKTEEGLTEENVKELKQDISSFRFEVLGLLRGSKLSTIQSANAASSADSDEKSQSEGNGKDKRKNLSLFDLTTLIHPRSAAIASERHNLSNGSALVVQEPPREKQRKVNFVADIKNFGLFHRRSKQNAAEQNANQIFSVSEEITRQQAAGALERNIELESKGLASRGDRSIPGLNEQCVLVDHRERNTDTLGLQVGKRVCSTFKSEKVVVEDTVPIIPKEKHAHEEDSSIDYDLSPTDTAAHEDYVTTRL

[6] = target: Short transient receptor potential channel 4 (Mus musculus) (UniProt Q9QUQ5); experiment: inhibitors of mouse TRPC4 channel, confirmation, cell-based, second round, Fluo4, HEK293 TRPC4beta/mu-opioid, 1 µM (AID 2637;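 active = calcium signal ratio cut to more than 3 SD under the fully stimulated control mean yet still positive, in both repeats and the primary screen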); settings: Fluo4 calcium flux, DAMGO, at 1 µM; hits give high values
[7] = target: Short transient receptor potential channel 4 (Mus musculus) (UniProt Q9QUQ5); experiment: TRPC4 positive allosteric modulators, dose response, cell-based, HEK293 TRPC4/mu-opioid, Fluo-4 calcium, EC20 DAMGO (AID 434941;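 active = earlier screen potentiator hit that boosts the TRPC4 ion channel at some dose, with a dose response; inactive = no potentiation, no dose response, or not a prior hit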;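 also: calcium entry triggered by an EC20 dose of DAMGO at the co-expressed mu-opioid receptor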)
[8] = target: Short transient receptor potential channel 4 (Mus musculus) (UniProt Q9QUQ5); experiment: mouse TRPC4 channel inhibitors, dose response, cell-based, HEK293 TRPC4/mu-opioid, Fluo-4 calcium (AID 434942)
[9] = target: Short transient receptor potential channel 6 (Mus musculus) (UniProt Q61143); experiment: inhibition of mouse TRPC6 channel, confirmation, selectivity assay for TRPC4 inhibitor project, cell-based, HEK293, membrane potential dye, duplicate (AID 434948;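 active = active in primary screen and both duplicates, each dropping signal beyond three positive-control SD with fluorescence still positive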); settings: HEK293 TRPC6, membrane potential dye fluorescence, at 10 µM, stimulated with maximal-effect acetylcholine; hits give high values
Chain of Short transient receptor potential channel 6 (Mus musculus) (Q61143 whole entry, looked up): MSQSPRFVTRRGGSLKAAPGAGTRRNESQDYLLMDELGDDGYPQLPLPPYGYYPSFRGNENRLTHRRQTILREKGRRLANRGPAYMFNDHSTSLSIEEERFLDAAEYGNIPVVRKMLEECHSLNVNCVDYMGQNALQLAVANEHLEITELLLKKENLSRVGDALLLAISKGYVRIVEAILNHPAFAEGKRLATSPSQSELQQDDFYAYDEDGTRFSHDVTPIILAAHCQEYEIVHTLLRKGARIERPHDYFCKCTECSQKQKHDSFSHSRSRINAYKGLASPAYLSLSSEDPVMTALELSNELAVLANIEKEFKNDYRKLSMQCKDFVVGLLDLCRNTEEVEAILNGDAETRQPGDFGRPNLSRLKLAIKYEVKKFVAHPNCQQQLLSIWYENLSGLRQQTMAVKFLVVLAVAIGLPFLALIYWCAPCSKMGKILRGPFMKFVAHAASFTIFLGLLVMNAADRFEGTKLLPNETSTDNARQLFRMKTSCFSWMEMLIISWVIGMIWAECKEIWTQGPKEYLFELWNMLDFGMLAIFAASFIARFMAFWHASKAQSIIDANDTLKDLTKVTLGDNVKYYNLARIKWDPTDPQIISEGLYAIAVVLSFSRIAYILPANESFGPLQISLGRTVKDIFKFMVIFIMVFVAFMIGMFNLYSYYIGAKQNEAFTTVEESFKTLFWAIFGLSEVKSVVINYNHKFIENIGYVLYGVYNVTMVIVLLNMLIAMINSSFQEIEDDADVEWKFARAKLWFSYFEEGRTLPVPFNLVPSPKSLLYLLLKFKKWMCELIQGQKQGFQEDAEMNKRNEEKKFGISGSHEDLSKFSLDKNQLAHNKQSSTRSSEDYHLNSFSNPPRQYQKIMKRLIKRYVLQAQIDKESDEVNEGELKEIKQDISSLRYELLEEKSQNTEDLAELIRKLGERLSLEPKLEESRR

[10] = target: Short transient receptor potential channel 6 (Mus musculus) (UniProt Q61143); experiment: activation of mouse TRPC6 channel, confirmation, selectivity assay for TRPC4 activator project, cell-based, HEK293, membrane potential dye, duplicate (AID 434950;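 active = membrane potential signal rise above negative control mean plus 3 SD in both duplicates, also active in the earlier TRPC4 screen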;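 as to activation: 0% = buffer only wells and 100% = acetylcholine maximal-effect wells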); settings: HEK293 TRPC6, membrane potential fluorescence, at 10 µM; hits give high values
[11] = target: Short transient receptor potential channel 6 (Mus musculus) (UniProt Q61143); experiment: TRPC6 potentiation by TRPC4 potentiator hits, confirmation, selectivity assay for TRPC4 potentiator project, HEK293 cells, membrane potential dye, duplicate (AID 434952;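 active = compound raising the membrane signal above positive-control mean plus 3 SD in both repeats, and a primary screen hit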); settings: HEK293 TRPC6, membrane potential dye fluorescence, at 10 µM, maximal acetylcholine added after compound; hits give high values
[12] = target: Short transient receptor potential channel 4 (Mus musculus) (UniProt Q9QUQ5); experiment: calcium flux activators in TRPC4/5HT1a cells, counter-screen for TRPC4 activator project, cell-based, second counter screen, HEK293 TRPC4/5HT1a, Fluo-4 (AID 434977;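 active = calcium signal rise above buffer-control mean plus 5 SD in both duplicates, and also a hit in the primary screen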;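 as to activation: plate controls were assay buffer for no effect and maximal serotonin response for full effect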); settings: Fluo-4 calcium flux, at 10 µM; hits give high values
[13] = calcium flux inhibitors in TRPC4/5HT1a cells, confirmation, counter-screen for TRPC4 inhibitor project, cell-based, second counter screen, HEK293 TRPC4/5HT1a, Fluo-4 (AID 434978;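 active = primary screen active whose calcium signal fell more than 3 SD beyond the full-serotonin control mean in both duplicate plates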;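 also: serotonin given first at submaximal then at maximal dose after compound preincubation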); settings: Fluo-4 calcium flux, at 10 µM, serotonin added to trigger calcium flux; hits give high values
[14] = system: TRPC4 (mouse), co-expressed with 5HT1a in HEK293; experiment: calcium flux potentiators in TRPC4/5HT1a cells, confirmation, counter-screen for TRPC4 potentiator project, cell-based, second counter screen, HEK293 TRPC4/5HT1a, Fluo-4 (AID 434979;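 active = signal rise over 3 SD above mean of control wells given weak agonist, in both repeats and first screen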); settings: Fluo-4 calcium flux, at 10 µM, serotonin added at its EC20 dose; hits give high values
[15] = calcium flux activation in mu-opioid HEK293 cells, confirmation, counter-screen for TRPC4 activator project, cell-based, HEK293 mu-opioid receptor line (AID 449723;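 active = hit in primary screen, with calcium signal over 5 SD above buffer well mean in both duplicates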;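 also: counter screen cells carry the mu-opioid receptor alone and lack TRPC4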); settings: Fluo-4 calcium fluorescence, at 10 µM; hits give high values
[16] = calcium flux enhancement in mu-opioid HEK293 cells, confirmation, counter-screen for TRPC4 allosteric potentiator project, cell-based, HEK293 mu-opioid receptor line (AID 449724;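 active = calcium signal rise more than 3 SD above the low-dose agonist control mean, in both duplicate plates and the primary screen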); settings: Fluo-4 calcium flux, at 10 µM, compound added before EC20 DAMGO stimulus; hits give high values

CCOc1ccccc1C1CC(c2ccc(Cl)cc2)Nc2nc(N)nn21 (stereo not drawn)
active: activation [1] 243% | activation [12] 6.24%
inactive: outcome [2] | outcome [3] | outcome [4] | outcome [5] | outcome [6] | outcome [7] | outcome [8] | outcome [9] | outcome [10] | outcome [11] | outcome [13] | outcome [14] | outcome [15] | outcome [16]

COc1ccc(F)cc1CN1CCN(C(=O)CCC(=O)Nc2nnc(C(C)C)s2)CC1
inactive: outcome [1] | outcome [2] | outcome [3] | outcome [4] | outcome [5] | outcome [6] | outcome [7] | outcome [8] | outcome [9] | outcome [11] | outcome [12] | outcome [13] | outcome [14] | outcome [15] | outcome [16]
active: activation [10] 41.5%

O=C(CN1CCN(c2ncc(C(F)(F)F)cc2Cl)CC1)N1CCN(c2ncc(C(F)(F)F)cc2Cl)CC1
active: activation [1] 128% | activation [12] 42%
inactive: outcome [2] | outcome [3] | outcome [4] | outcome [5] | outcome [6] | outcome [7] | outcome [8] | outcome [9] | outcome [10] | outcome [11] | outcome [13] | outcome [14] | outcome [15] | outcome [16]

CCc1ccc(C(=O)c2cnc3ccc(OC)cc3c2N2CCN(CC)CC2)cc1
inactive: outcome [2] | outcome [3] | outcome [4] | outcome [5] | outcome [6] | outcome [7] | outcome [8] | outcome [9] | outcome [10] | outcome [11] | outcome [12] | outcome [13] | outcome [14] | outcome [15] | outcome [16]
active: activation [1] 283%

CNCC(=O)N1CCN(c2ncc(C(F)(F)F)cc2Cl)CC1
active: activation [1] 155% | activation [2] 128% | activation [12] 79.5%
inactive: outcome [3] | outcome [4] | outcome [5] | outcome [6] | outcome [7] | outcome [8] | outcome [9] | outcome [10] | outcome [11] | outcome [13] | outcome [14] | outcome [15] | outcome [16]

CC(C)(C)[C@H]1C=C(C(=O)NCc2ccccc2)O[C@@H](OCc2ccc(CO)cc2)C1
active: activation [1] 68% | activation [10] 24.5%
inactive: outcome [2] | outcome [3] | outcome [4] | outcome [5] | outcome [6] | outcome [7] | outcome [8] | outcome [9] | outcome [11] | outcome [12] | outcome [13] | outcome [14] | outcome [15] | outcome [16]

CN(C)C(CNC(=O)CCS(=O)(=O)c1ccccc1)c1ccccc1 (stereo not drawn)
inactive: outcome [3] | outcome [4] | outcome [5] | outcome [6] | outcome [7] | outcome [8] | outcome [9] | outcome [10] | outcome [11] | outcome [12] | outcome [13] | outcome [14] | outcome [15] | outcome [16]
active: activation [1] 77% | activation [2] 75%

Cc1ccc(Cn2c(SCCN3CCCCC3)nc3c2c(=O)n(C)c(=O)n3C)cc1
active: activation [1] 114% | potentiation [3] 8% | potentiation [4] 13% | activation [12] 8.42% | potentiation [14] 81%
inactive: outcome [2] | outcome [5] | outcome [6] | outcome [7] | outcome [8] | outcome [9] | outcome [10] | outcome [11] | outcome [13] | outcome [15] | outcome [16]

Cc1cccc(C(=O)OC2CCCN(C)C2)c1C (stereo not drawn)
active: activation [1] 76% | activation [10] 60.5% | activation [12] 20%
inactive: outcome [2] | outcome [3] | outcome [4] | outcome [5] | outcome [6] | outcome [7] | outcome [8] | outcome [9] | outcome [11] | outcome [13] | outcome [14] | outcome [15] | outcome [16]

O=C1NCN(c2ccccc2)C12CCN(CCCC(c1ccc(F)cc1)c1ccc(F)cc1)CC2
inactive: outcome [1] | outcome [2] | outcome [3] | outcome [4] | outcome [5] | outcome [6] | outcome [7] | outcome [8] | outcome [9] | outcome [11] | outcome [12] | outcome [13] | outcome [14] | outcome [15] | outcome [16]
active: activation [10] 31%

CCOC(=O)C1(Cc2ccccc2)CCN(Cc2cn[nH]c2-c2ccccc2)CC1
inactive: outcome [2] | outcome [3] | outcome [4] | outcome [5] | outcome [6] | outcome [7] | outcome [8] | outcome [9] | outcome [11] | outcome [12] | outcome [13] | outcome [14] | outcome [15] | outcome [16]
active: activation [1] 192% | activation [10] 76%

NCCNC(=O)c1c(NC(=O)c2ccccc2)sc2c1CCCC2
inactive: outcome [2] | outcome [3] | outcome [4] | outcome [5] | outcome [6] | outcome [7] | outcome [8] | outcome [9] | outcome [10] | outcome [11] | outcome [12] | outcome [13] | outcome [14] | outcome [15] | outcome [16]
active: activation [1] 165%

COc1ccc(C(CNC(=O)C2CCN(S(=O)(=O)c3ccc(F)cc3)CC2)N(C)C)cc1 (stereo not drawn)
inactive: outcome [2] | outcome [3] | outcome [4] | outcome [5] | outcome [6] | outcome [7] | outcome [8] | outcome [9] | outcome [10] | outcome [11] | outcome [12] | outcome [13] | outcome [14] | outcome [15] | outcome [16]
active: activation [1] 149%
